# The supplement of paper PMC6555819
# Key:
# Test in all cases: PBM binding z-score (relative to random genomic background probes); higher = stronger binding; sequences stand for … in GC…GCGATTGACAGCGTAGAATGAAGG
# [1] = tested on: RARb homodimer (NR concentration 270 nM)
# How it was run: (§1)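 Custom Agilent 4×180K protein-binding microarrays carried double-stranded probes, each with a 34-nt variable region. These regions held direct-repeat seeds, single-nucleotide variants, half-site ablations and random human genomic background sequences. Ligand-free nuclear receptor dimers were incubated on the arrays for 1 h, antibodies against each partner (one per run) detected binding, and scanned fluorescence was regression-normalized. Binding z-scores take the random background probes as reference.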
# [2] = tested on: RARg:RXRa (NR concentration 270 nM, RXRa partner concentration 90 nM)
# How it was run: as §1
# [3] = tested on: RARg homodimer (NR concentration 270 nM)
# How it was run: as §1
# [4] = tested on: RXRa DBDmut IVT, anti-RXR (DBD mutation: RXRa K156A/R161A, NR concentration 90 nM)
# How it was run: as §1
# [5] = tested on: RXRa homodimer (NR concentration 180 nM)
# How it was run: as §1
# [6] = tested on: THRa:RXRa (NR concentration 90 nM, RXRa partner concentration 90 nM)
# How it was run: as §1
# [7] = tested on: THRa homodimer (NR concentration 90 nM)
# How it was run: as §1
# [8] = tested on: VDR homodimer (NR concentration 270 nM)
# How it was run: as §1
Sequence,PBM binding z-score [1],PBM binding z-score [2],PBM binding z-score [3],PBM binding z-score [4],PBM binding z-score [5],PBM binding z-score [6],PBM binding z-score [7],PBM binding z-score [8]
ATATGTAGGTTACACCCGGGTCATTCAGGCTATG,3.06,3.97,2.06,0.528,3.23,3.77,2.45,2.67
GCTTACGGGTCAATGGTTATAGCATGAATAGAAT,2.28,4.02,3.9,1.65,4.17,1.87,-0.17,0.787
CGAACTAGGTCAGAACAGGACGGTGAAGGATGAT,1.69,2.3,3.17,0.53,1.14,2.43,-0.175,-0.257
CCTAGCAGTCCAGGGTCACTCAAGCATTTCGCTT,2.5,2.77,2.03,1.07,3.27,2.95,1.64,1.7
ATCTCTAGGTAACAAGTTCAATGAAAGAGAGGAC,2.24,2.06,1.8,2.15,1.31,1.76,1.19,3.97
ATATGTAGGTTATATCCGGGTCATTCAGGCTATG,2.73,3.85,1.81,1.22,2.84,3.82,2.73,3.33
CTCGAAAGGTCGGTTGAGGTGAATATACGGATAA,2.32,2.98,2.77,0.545,2.5,5.06,1.58,0.52
TGAATGAGGTTACAGATCAGGGAACGTGGCGTCG,0.793,1.89,1.4,0.394,2.29,2.67,0.836,0.364
CGTAGCAGGCCAGGGTCACTCAAGCATTTCGCTT,2.51,3.02,2.53,0.749,3.36,2.84,1.33,1.18
CAAACTAGGTCACGAAAGGTAAAAGTCGAATGAC,3.34,5.16,5.56,2.02,4.2,4.18,1.49,0.85
CTCGAAAGGTCGGTTGAGGTGAGTATCCGGATAA,2.38,2.82,2.94,0.858,2.31,5.01,1.34,0.136
TCATATAGGTAAGAGGTGAAAGTCGGTGTGGTAA,1.34,1.19,0.66,1.84,1.99,1.69,0.894,0.13
ACTATTAGTTGACTTAGAGCAACCGATACGACGC,-0.15,0.294,0.597,0.671,0.318,0.0226,0.0225,-0.0313
TAGCCTAGGTAATGGGCCAGTATACCACGCGAAC,-0.381,-0.234,-0.0696,-1.16,-0.0912,-0.354,-0.5,-0.715
TCATATAGGTAAATGGTGAAAGTCGGTGTGGTAA,0.19,0.0436,-0.12,1.83,0.476,0.0433,0.202,0.415
CATACAAGGTCAGCTAGGCCAGAGTAGGGACGGC,3.83,5.19,5.79,2.04,4.4,3.54,1.97,1.65
CAAACTAGGTCACGAAAGGCCAAAGTCGAATGAC,4.29,5.29,5.81,2.01,3.94,4.33,1.52,1
ACTAGTTGGTCAGCTGTGGTCACACACAATTCGG,1.25,0.489,0.965,0.13,0.281,1.77,0.0925,0.0683
TTACCAAGGTGAGCTGAGGTCGATGATCCAACTC,1.56,1.03,1.05,-0.52,1.06,4.48,1.6,0.355
TCATATAGCTAAAGGTGAAAGTCGAACGATATGA,1.14,1.43,0.944,0.443,1.84,1.18,-0.427,-0.396
CCTGCTAGGTCATGGTCAGCTAATCTACAGTATG,3.24,4.01,4.52,1.9,2.92,3.06,1.39,0.473
ACCTACGGGTCAACGAGGTTATAGCACGCGTATA,3.18,5.47,4.95,2.06,5.89,3.88,0.718,3.51
GCTCGGAGGACAAGGTCAGTGCTTTGTCCGTAGA,3.23,2.82,3.65,0.477,1.29,2.77,1.49,0.406
TCGAGTAGGTTACTCGGGGCATTCAGCCAACATA,0.524,0.206,0.191,0.42,0.372,1.76,-0.17,0.557
ATCTCTAGGTAAAAGTTCTGTGAATCCCGAGGAT,-0.265,0.293,0.308,-0.0693,0.153,0.234,0.364,0.467
ACTAGCAGGCCAAGGGACACTCAAGATTAGTCCG,0.745,0.424,0.835,-0.24,-0.0147,-0.112,-0.143,-0.433
TATACAGGGGCAAAGGCCAGAGTACGAATGTCGA,1.74,1.95,1.85,0.806,1.49,0.569,-0.328,0.679
TCTCGGAGGACACGAAAGCTCAGAGCTCGACATC,0.352,0.462,1.19,0.558,-0.227,1.23,0.151,-0.801
GCGACTGGGGCATCAGCAGGATACCATAACTTAA,-0.0166,-0.0136,0.464,-0.418,-0.172,0.271,-0.673,-0.734
